Assay in all cases: NCI-60 one-dose screen, 48 h (100 = growth as untreated, 0 = no growth, -100 = all killed)
What all share (details): 10 µM unless noted

In experiment [1] the test system is T-47D breast.
In experiment [2] the test system is BT-549 breast.
The test system of experiment [3] is MDA-MB-435 melanoma.
Experiment [4] concerns SW-620 colon.
The subject of experiment [5] is MCF7 breast.
Experiment [6] has as its system HCT-116 colon.
Experiment [7] concerns HCC-2998 colon.
Experiment [8] relates to KM12 colon.

The structures appear in SMILES notation. About 83,000 compounds went through this panel and 20% of them were active in at least one assay; those are over-represented in the sample as a whole.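 Percent growth is the endpoint: 0 to 100 indicates growth inhibition (40 means 60% inhibition), 0 means no net growth, and negative values indicate cell death.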 Unmarked numbers belong to inactive results. The source made the active and inactive calls. The calls were made as follows: active = growth percent below 10; inactive = the rest.

For the compound `C=CCNc1ccc2c3c(cccc13)C(=O)N(CC=C)C2=O`, the growth in experiment [1] is 83%; in experiment [2], 98.4%; in experiment [3], 109%; in experiment [4], 108%; in experiment [5], 34%; in experiment [6], 86.5%. For the same compound, the growth was 106% in experiment [7] and 101% in experiment [8].
As for `NCCNc1ccc([N+](=O)[O-])cc1`, the growth in experiment [1] was 106%; in experiment [2], 103%; in experiment [3], 113%; in experiment [4], 112%; in experiment [5], 101%; in experiment [6], 98.8%. Also, the growth in experiment [7] and in experiment [8] was 115% each time.
With `O=C(N/N=C/c1ccccc1Cl)c1ccccc1Nc1ccnc(C(F)(F)F)c1`, the growth in experiment [1] was -14.3% (active); in experiment [2], 15.7%; in experiment [3], 14.6%; in experiment [4] it was 16.6%; in experiment [5], 9.9% (active); in experiment [6], 13.3%. Also, the growth was -20.7% (active) in experiment [7] and 10.4% in experiment [8].
For the compound `COC(CCP(=O)(c1ccccc1)c1ccccc1)(C(=O)c1ccccc1)c1ccccc1` (stereo not drawn), the growth in experiment [1] was 47.6%; in experiment [2], 60.4%; in experiment [3] it was 71.4%; in experiment [4] it was 76%; in experiment [5] it was 35.1%; in experiment [6] it was 45.5%. In addition, the growth is 72.7% in experiment [7] and 57.3% in experiment [8].
As for `c1ccc2cc(Cn3cc[n+](Cc4ccc5ccccc5c4)c3)ccc2c1`, the growth was -5.37% (active) in experiment [1]; 2.35% (active) in experiment [2]; 7.71% (active) in experiment [3]; 58% in experiment [4]; 37.2% in experiment [5]; 41% in experiment [6]. Further, the growth was 26.5% in experiment [7] and -1.63% (active) in experiment [8].
As for `Cc1c2cnccc2c(C)c2c1c1cc(C(=O)O)ccc1n2C`, the growth in experiment [1] is -10.2% (active); in experiment [2], -1.22% (active); in experiment [3] it was 5.58% (active); in experiment [4], 7.21% (active); in experiment [5], 1.28% (active); in experiment [6], 2.6% (active). Moreover, the growth in experiment [7] was 4.89% (active); in experiment [8], 5.47% (active).
For the compound `O=C(/C=C\c1ccc(O)c(O)c1)c1ccccc1O`, the growth in experiment [1] is 67%; in experiment [2] it was 5.5% (active); in experiment [3], 67.9%; in experiment [4] it was 67.7%; in experiment [5] it was 48%; in experiment [6] it was 83.7%. Moreover, the growth in experiment [7] and in experiment [8] was 60.7% throughout.
For the compound `CN1C(=O)N(C)C2C1NN=c1s/c(=C\c3ccc(F)cc3)c(=O)n12` (stereo not drawn), the growth in experiment [1] is 13.3%; in experiment [2], 44.2%; in experiment [3], -19% (active); in experiment [4], 10.2%; in experiment [5], 4.25% (active); in experiment [6], 4.86% (active). Further, the growth in experiment [7] was 57.8%; in experiment [8], 18.9%.
Consider `Oc1ccc(C(c2ccc(O)cc2)c2ccc(Cl)cn2)cc1`, for which the growth in experiment [1] is -34.4% (active); in experiment [2] it was -30.1% (active); in experiment [3] it was 101%; in experiment [4] it was 106%; in experiment [5], -17.3% (active); in experiment [6] it was 27.6%. For the same compound, the growth in experiment [7] was 1.05% (active); in experiment [8], 20.8%.
As to `CC1=C(C(=O)c2ccccc2)C(c2ccc3c(c2)OCO3)NC(=S)N1` (stereo not drawn), the growth in experiment [1] was 67.9%; in experiment [2], 50.6%; in experiment [3] it was -49.5% (active); in experiment [4], 24.2%; in experiment [5], 22%; in experiment [6], 20.1%. In addition, the growth in experiment [7] is 62.2%; in experiment [8], 20%.
As to `COC(=O)[C@@H](Cc1c[nH]c2ccccc12)NC[C@@H](O)CN1C(=O)/C(=C\c2cc(OC)c(OC)c(OC)c2)c2ccccc21`, the growth in experiment [1] was 54.5%; in experiment [2] it was 68.4%; in experiment [3], 56.1%; in experiment [4], 77.3%; in experiment [5], 34.2%; in experiment [6], 66%. Also, the growth was 75.2% in experiment [7] and 60.4% in experiment [8].
Regarding `CN1CCN(Cc2ccc(NC(=O)c3cncc(C#Cc4cnc(N)c5ccc(C#N)cc45)c3)cc2C(F)(F)F)CC1`, the growth in experiment [1] is 10.4%; in experiment [2] it was 37.3%; in experiment [3], -74.3% (active); in experiment [4], -41.3% (active); in experiment [5] it was -60.8% (active); in experiment [6] it was -65.7% (active). Further, the growth is 32.6% in experiment [7] and -85.1% (active) in experiment [8].
Take `CO[C@]12C=C/C(=C(/C(=O)OCc3cccnc3)C(=O)CCCCCCCC[C@]3(OC)C=C/C(=C(/C(=O)OCc4cccnc4)C(=O)CCCCCCCC1)O3)O2`: the growth in experiment [1] was -17.2% (active); in experiment [2] it was -67.8% (active); in experiment [3], -42.4% (active); in experiment [4], -33.3% (active); in experiment [5], -56.3% (active); in experiment [6], -86% (active). The results for the growth in experiment [7] and in experiment [8] were -90.6% (active) and -86.5% (active), respectively.
On to `NC(=N\N=C/c1ccc(Cl)cc1Cl)/C(N)=N\N=C/c1ccc(Cl)cc1Cl`, for which the growth was 10.8% in experiment [1]; 111% in experiment [2]; 82.6% in experiment [3]; 63.4% in experiment [4]; 87% in experiment [5]; 21.9% in experiment [6]. Further, the growth in experiment [7] is 88.8%; in experiment [8], 84%.
For `Nc1ncc(-c2ccc3ncnc(N4CCc5cc(F)c(Cl)cc54)c3c2)cc1C=O`, the growth was 7.88% (active) in experiment [1]; 9.08% (active) in experiment [2]; 0.36% (active) in experiment [3]; 37.9% in experiment [4]; 11.8% in experiment [5]; 36.6% in experiment [6]. Further, the growth is 21.2% in experiment [7] and 39.2% in experiment [8].
With `CC1(C)CC[C@]2(CO)CC[C@]3(C)[C@H](CC[C@@H]4[C@@]5(C)CC[C@H](O)C(C)(C)[C@@H]5CC[C@]43C)[C@H]2[C@H]1O`, the growth is 75.1% in experiment [1]; 96.2% in experiment [2]; 91.5% in experiment [3]; 84.9% in experiment [4]; 69.2% in experiment [5]; 42.8% in experiment [6]. For the same compound, the growth is 101% in experiment [7] and 65.2% in experiment [8].

The values above are taken from PubChem BioAssay (NCI).
